# Tests used:
# Assay in all cases: DAPPL (digital affinity profiling via proximity ligation, sequencing); 10 mM Tris-HCl pH 7.5, 50 mM NaCl, 1 mM DTT, 4% glycerol, room temperature, 30 min; GST-TFs on glutathione beads, 16-mer random dsDNA library, 0.1% formaldehyde crosslink after washing; high values mean tight binding
# FEV = molecular target: T1, FEV (Homo sapiens, UniProt Q99581 1-238); details: protein: recombinant; tags: N-terminal GST; dsDNA, one strand shown
# T1 sequence: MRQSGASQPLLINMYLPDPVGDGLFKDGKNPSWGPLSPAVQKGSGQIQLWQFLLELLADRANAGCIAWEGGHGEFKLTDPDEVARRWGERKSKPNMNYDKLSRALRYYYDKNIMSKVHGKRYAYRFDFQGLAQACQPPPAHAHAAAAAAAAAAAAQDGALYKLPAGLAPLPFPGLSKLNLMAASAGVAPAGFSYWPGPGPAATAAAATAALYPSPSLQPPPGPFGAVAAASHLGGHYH
# Procedure, shortened: (§1)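 Binding signal is defined as a hexamer's read frequency for one factor over its frequency for the tag-only sample. To obtain reads, GST-fused human transcription factors were expressed in yeast, captured on glutathione beads, barcoded with DNA and pooled with that sample. Pools met 200 nmole of a 16-mer random double-stranded DNA library in Tris/NaCl/DTT/glycerol buffer for 30 min at room temperature before washing, 0.1% formaldehyde crosslinking, proximity ligation (BsaI/T4 ligase, 1 h, 37 °C), PCR and Illumina NextSeq500 sequencing.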
# ETV5 = ETV5 (Homo sapiens, UniProt P41161 1-510); details: protein: recombinant; tags: N-terminal GST; dsDNA, one strand shown
# Procedure, shortened: as §1
# HSF1 = HSF1 (Homo sapiens, UniProt Q00613 1-529); details: protein: recombinant; tags: N-terminal GST; chain copies: 3; dsDNA, one strand shown
# Procedure, shortened: as §1
# SPIC = molecular target: T2, SPIC (Homo sapiens, UniProt Q8N5J4 1-248); details: protein: recombinant; tags: N-terminal GST; dsDNA, one strand shown
# T2 sequence: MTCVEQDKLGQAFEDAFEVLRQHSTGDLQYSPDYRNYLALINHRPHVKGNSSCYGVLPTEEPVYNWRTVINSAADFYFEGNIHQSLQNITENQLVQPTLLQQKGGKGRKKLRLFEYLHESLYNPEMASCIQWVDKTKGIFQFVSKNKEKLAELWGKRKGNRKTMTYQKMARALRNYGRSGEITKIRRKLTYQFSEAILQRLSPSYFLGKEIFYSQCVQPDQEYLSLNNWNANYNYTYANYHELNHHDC
# Procedure, shortened: as §1
# ELF4 = ELF4 (Homo sapiens, UniProt Q99607 1-663); details: protein: recombinant; tags: N-terminal GST; dsDNA, one strand shown
# Procedure, shortened: as §1
# ELK4 = molecular target: T3, ELK4 (Homo sapiens, UniProt P28324-2 1-405); details: protein: recombinant; tags: N-terminal GST; dsDNA, one strand shown
# T3 sequence: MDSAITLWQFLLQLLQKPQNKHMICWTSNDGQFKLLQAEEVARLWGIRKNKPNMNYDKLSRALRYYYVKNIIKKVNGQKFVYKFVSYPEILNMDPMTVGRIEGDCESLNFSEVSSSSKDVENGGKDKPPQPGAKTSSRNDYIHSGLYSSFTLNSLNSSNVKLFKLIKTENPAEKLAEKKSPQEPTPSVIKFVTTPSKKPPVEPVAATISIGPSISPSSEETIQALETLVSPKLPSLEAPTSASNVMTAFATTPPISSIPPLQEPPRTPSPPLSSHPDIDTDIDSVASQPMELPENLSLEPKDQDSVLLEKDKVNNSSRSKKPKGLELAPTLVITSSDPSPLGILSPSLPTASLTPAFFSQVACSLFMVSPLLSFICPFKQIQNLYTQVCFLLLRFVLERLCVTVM
# Procedure, shortened: as §1
# ETV2 = molecular target: T4, ETV2 (Homo sapiens, UniProt O00321 1-342); details: protein: recombinant; tags: N-terminal GST; dsDNA, one strand shown
# T4 sequence: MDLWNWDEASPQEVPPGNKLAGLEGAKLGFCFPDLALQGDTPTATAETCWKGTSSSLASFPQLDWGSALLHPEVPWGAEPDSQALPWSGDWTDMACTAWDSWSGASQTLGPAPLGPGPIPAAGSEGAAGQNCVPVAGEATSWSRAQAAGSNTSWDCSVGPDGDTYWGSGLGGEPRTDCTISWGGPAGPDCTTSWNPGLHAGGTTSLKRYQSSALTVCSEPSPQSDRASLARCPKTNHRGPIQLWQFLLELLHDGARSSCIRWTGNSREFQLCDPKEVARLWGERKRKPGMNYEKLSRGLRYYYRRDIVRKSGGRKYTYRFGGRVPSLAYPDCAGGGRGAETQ
# Procedure, shortened: as §1
# ELF3 = molecular target: T5, ELF3 (Homo sapiens, UniProt P78545 1-371); details: protein: recombinant; tags: N-terminal GST; dsDNA, one strand shown
# T5 sequence: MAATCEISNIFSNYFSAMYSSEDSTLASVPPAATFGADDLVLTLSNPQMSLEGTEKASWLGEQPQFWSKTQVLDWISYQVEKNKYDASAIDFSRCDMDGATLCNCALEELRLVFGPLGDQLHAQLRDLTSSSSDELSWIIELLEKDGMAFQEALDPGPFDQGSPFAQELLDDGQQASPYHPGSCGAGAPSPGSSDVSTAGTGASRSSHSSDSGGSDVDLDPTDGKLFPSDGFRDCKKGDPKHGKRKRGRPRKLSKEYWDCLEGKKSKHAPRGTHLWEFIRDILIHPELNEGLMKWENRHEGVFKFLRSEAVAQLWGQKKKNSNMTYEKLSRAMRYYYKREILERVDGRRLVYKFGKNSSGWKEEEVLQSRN
# Procedure, shortened: as §1
# CRX = CRX (Homo sapiens, UniProt O43186 1-299); details: protein: recombinant; tags: N-terminal GST; dsDNA, one strand shown
# Procedure, shortened: as §1
# ETV1 = ETV1 (Homo sapiens, UniProt P50549 1-477); details: protein: recombinant; tags: N-terminal GST; dsDNA, one strand shown
# Procedure, shortened: as §1
# Chain of ELF4 (Q99607 whole entry): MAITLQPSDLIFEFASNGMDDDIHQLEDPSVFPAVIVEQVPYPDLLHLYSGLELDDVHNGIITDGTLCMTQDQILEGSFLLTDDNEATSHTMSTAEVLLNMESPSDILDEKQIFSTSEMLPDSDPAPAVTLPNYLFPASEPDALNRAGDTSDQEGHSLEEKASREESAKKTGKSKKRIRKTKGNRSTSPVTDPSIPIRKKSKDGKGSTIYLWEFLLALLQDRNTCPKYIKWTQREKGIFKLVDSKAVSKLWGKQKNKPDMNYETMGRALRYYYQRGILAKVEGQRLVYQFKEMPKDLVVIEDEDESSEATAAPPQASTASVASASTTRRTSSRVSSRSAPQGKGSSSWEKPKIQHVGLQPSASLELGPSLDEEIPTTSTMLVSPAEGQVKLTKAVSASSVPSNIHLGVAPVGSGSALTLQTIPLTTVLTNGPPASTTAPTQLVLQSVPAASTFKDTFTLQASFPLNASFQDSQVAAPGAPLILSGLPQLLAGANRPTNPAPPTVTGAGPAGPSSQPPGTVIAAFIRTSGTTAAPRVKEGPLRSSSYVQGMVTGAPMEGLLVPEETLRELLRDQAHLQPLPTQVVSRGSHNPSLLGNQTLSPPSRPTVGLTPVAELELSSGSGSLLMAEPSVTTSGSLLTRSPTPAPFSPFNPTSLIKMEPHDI
# Chain of CRX (O43186 whole entry): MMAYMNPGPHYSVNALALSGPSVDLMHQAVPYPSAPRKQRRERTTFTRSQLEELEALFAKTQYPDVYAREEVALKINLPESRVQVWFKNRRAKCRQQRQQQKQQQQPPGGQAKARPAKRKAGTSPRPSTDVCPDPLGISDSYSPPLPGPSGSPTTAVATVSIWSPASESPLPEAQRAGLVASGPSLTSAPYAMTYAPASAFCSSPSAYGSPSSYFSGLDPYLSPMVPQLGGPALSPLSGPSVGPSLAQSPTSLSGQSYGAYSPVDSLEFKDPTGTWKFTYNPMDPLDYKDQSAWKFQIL
# Chain of ETV5 (P41161 whole entry): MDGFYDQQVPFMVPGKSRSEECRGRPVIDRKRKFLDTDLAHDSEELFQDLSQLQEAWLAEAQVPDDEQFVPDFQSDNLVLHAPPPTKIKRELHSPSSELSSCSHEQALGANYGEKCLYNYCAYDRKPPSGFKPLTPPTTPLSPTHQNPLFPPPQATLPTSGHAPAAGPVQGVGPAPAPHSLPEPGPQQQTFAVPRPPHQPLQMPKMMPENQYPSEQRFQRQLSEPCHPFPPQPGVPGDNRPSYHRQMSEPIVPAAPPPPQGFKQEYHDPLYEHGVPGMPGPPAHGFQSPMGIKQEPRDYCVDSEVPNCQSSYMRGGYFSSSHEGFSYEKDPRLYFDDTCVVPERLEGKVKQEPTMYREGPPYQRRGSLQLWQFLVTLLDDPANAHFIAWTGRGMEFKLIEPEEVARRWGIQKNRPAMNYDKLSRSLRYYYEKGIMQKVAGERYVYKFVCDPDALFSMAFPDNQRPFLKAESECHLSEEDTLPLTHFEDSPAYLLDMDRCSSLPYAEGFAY
# Chain of ETV1 (P50549 whole entry): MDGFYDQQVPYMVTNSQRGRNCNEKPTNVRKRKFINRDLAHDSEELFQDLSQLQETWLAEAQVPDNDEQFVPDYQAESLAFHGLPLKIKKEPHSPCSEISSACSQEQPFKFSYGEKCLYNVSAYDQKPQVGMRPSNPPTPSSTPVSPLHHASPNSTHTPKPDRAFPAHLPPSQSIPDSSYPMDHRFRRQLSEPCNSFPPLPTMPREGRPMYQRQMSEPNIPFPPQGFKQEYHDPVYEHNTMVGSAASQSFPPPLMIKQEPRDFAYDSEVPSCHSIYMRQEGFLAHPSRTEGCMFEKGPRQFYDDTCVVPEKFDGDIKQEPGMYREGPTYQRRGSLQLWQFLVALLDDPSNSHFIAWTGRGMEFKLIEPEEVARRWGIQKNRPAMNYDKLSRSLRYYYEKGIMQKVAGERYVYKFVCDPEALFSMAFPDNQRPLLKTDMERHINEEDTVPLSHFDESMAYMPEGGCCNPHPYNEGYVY
# Chain of HSF1 (Q00613 whole entry): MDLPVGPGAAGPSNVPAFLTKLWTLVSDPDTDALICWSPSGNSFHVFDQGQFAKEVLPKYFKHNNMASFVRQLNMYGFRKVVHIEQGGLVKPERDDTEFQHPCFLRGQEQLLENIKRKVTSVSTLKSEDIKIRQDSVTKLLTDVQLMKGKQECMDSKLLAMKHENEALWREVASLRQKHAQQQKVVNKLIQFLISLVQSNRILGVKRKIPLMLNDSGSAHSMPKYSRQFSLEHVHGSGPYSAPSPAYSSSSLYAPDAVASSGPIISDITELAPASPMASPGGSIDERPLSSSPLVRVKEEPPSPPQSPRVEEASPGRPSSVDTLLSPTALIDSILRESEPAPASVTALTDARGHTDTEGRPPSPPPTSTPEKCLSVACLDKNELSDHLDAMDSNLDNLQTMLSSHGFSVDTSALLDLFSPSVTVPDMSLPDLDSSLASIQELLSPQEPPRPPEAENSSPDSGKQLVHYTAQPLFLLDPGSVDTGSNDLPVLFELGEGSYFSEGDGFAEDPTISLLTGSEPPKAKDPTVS
sequence,measurement,setting,value
TAGCAC,binding signal,FEV,"1.22 fold enrichment (6-mer frequency, TF over GST control)"
same,binding signal,ETV5,"1.14 fold enrichment (6-mer frequency, TF over GST control)"
same,binding signal,HSF1,"1.24 fold enrichment (6-mer frequency, TF over GST control)"
same,binding signal,SPIC,"1.04 fold enrichment (6-mer frequency, TF over GST control)"
same,binding signal,ELF4,"1.18 fold enrichment (6-mer frequency, TF over GST control)"
same,binding signal,ELK4,"1.11 fold enrichment (6-mer frequency, TF over GST control)"
same,binding signal,ETV2,"1.25 fold enrichment (6-mer frequency, TF over GST control)"
same,binding signal,ELF3,"1.15 fold enrichment (6-mer frequency, TF over GST control)"
same,binding signal,CRX,"1.22 fold enrichment (6-mer frequency, TF over GST control)"
same,binding signal,ETV1,"1.19 fold enrichment (6-mer frequency, TF over GST control)"
